A short description of assay [1]: BSK_hDFCGF_SRB: Viability Assessment in the BioMAP Diversity Plus: hDFCGF Assay (AID 2283061).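 Note: cells exposed to compound for 24 h before the read.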 The following applies: primary human foreskin fibroblasts. In outline:
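Human foreskin primary fibroblasts were treated with compound and assessed 24 h after dosing. Total protein was measured by sulforhodamine B staining (0.1% SRB after 10% TCA fixation, 560 nm read) as a cytotoxicity marker, with bidirectional fitting against DMSO baseline.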

Read-out in assay [2]: TIMP metallopeptidase inhibitor 1 (TIMP1), TIMP1 (gene 7076)
In words: BSK_hDFCGF_TIMP1: BioMAP Diversity Plus: hDFCGF Assay for TIMP metallopeptidase inhibitor 1 (TIMP1) Biomarker Activity (AID 2283062). The settings on record: primary human foreskin fibroblasts; actives raise or lower the signal. In outline: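 Primary human foreskin fibroblasts in the hDFCGF system were dosed with compound for 24 h, then TIMP-1 was measured by ELISA. Activity was fitted bidirectionally relative to DMSO control; parallel SRB staining assessed cytotoxicity.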

Read-out in assay [3]: Monokine induced gamma interferon (MIG), CXCL9 (gene 4283)
Nature of the assay: BSK_hDFCGF_MIG: BioMAP Diversity Plus: hDFCGF Assay for Monokine induced gamma interferon (MIG) Biomarker Activity (AID 2283063). The settings on record: primary human foreskin fibroblasts; actives raise or lower the signal. An outline of the steps: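 ELISA read-out of MIG from primary human dermal fibroblasts 24 h post-dosing. Gain or loss of signal fitted bidirectionally, DMSO as baseline.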

Read-out in assay [4]: Matrix Metallopeptidase 1 (MMP1), MMP1 (gene 4312)
In words: BSK_hDFCGF_MMP1: BioMAP Diversity Plus: hDFCGF Assay for Matrix Metallopeptidase 1 (MMP1) Biomarker Activity (AID 2283064). The settings on record: primary human foreskin fibroblasts; actives raise or lower the signal. An outline of the steps: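 ELISA read-out of MMP1 from human foreskin fibroblasts (primary skin cells), 24 h post-dose. Gain or loss of signal was fitted bidirectionally versus DMSO negative control; cytotoxicity was checked by SRB in parallel cultures.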

Read-out in assay [5]: Vascular cell adhesion molecule 1 (VCAM1), VCAM1 (gene 7412)
In words: BSK_hDFCGF_VCAM1: BioMAP Diversity Plus: hDFCGF Assay for Vascular cell adhesion molecule 1 (VCAM1) Biomarker Activity (AID 2283065).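 For AC50: VCAM-1 protein level quantified by ELISA after 24 h chemical exposure.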 The following applies: primary human foreskin fibroblasts; actives raise or lower the signal. An outline of the steps: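 Primary human foreskin fibroblasts (hDFCGF system) were dosed with chemical and VCAM-1 was measured by ELISA 24 h later. Bidirectional curve fitting used DMSO as negative control and activity baseline.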

Read-out in assay [6]: Plasminogen activator inhibitor-1 (PAI1), SERPINE1 (gene 5054)
Nature of the assay: BSK_hDFCGF_PAI1: BioMAP Diversity Plus: hDFCGF Assay for Plasminogen activator inhibitor-1 (PAI1) Biomarker Activity (AID 2283066). The settings on record: primary human foreskin fibroblasts; actives raise or lower the signal. An outline of the steps: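 PAI-1 levels in human dermal foreskin fibroblasts were quantified by ELISA 24 h after dosing, with gain or loss analysed against DMSO. Overt cytotoxicity was checked by sulforhodamine B total-protein staining in parallel cultures.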

Read-out in assay [7]: Intercellular Adhesion Molecule 1 (ICAM1), ICAM1 (gene 3383)
Nature of the assay: BSK_KF3CT_ICAM1: BioMAP Diversity Plus: KF3CT Assay for Intercellular Adhesion Molecule 1 (ICAM1) Biomarker Activity (AID 2283067). The settings on record: primary human keratinocytes with fibroblasts; actives raise or lower the signal. An outline of the steps:
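Human keratinocyte plus foreskin fibroblast primary co-culture was exposed to chemical for 24 h. ICAM-1 was then quantified by ELISA, and the data were fit bidirectionally against DMSO as the negative control and baseline.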

Read-out in assay [8]: Interferon-gamma inducible Protein 10 (IP10), CXCL10 (gene 3627)
Nature of the assay: BSK_KF3CT_IP10: BioMAP Diversity Plus: KF3CT Assay for Interferon-gamma inducible Protein 10 (IP10) Biomarker Activity (AID 2283068). The following applies: primary human keratinocytes with fibroblasts; actives raise or lower the signal. In outline:
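In a primary skin co-culture of keratinocytes and fibroblasts, IP-10 is quantified by ELISA at 24 h after dosing. SRB staining of parallel wells monitors overt toxicity. Curves are fitted both directions against DMSO.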

A short description of assay [9]: BSK_KF3CT_SRB: Viability Assessment in the BioMAP Diversity Plus: KF3CT Assay (AID 2283069).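 Note: fitted for both signal gain and loss against DMSO baseline.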 The following applies: primary human keratinocytes with fibroblasts. In outline:
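SRB read-out at 560 nm (0.1% stain, TCA-fixed cells) gauges overt cytotoxicity in a human skin keratinocyte–fibroblast co-culture 24 h post-dosing. Signal change was fitted bidirectionally relative to DMSO control.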

Read-out in assay [10]: Macrophage colony-stimulating factor (MCSF), CSF1 (gene 1435)
In words: BSK_hDFCGF_MCSF: BioMAP Diversity Plus: hDFCGF Assay for Macrophage colony-stimulating factor (MCSF) Biomarker Activity (AID 2283060). The following applies: primary human foreskin fibroblasts; actives raise or lower the signal. In outline: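 Human foreskin primary fibroblasts were treated with test chemical for 24 h, and M-CSF was then measured by ELISA. Data were fitted bidirectionally against DMSO as the negative control and activity baseline.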

Calls of active or inactive are those of the source. Rule for the calls: active = hit-call score of the fitted dose curve at least 0.9, where 1 is the maximum; inactive = score below 0.9.

On to `CC(C)Oc1cccc(NC(=O)c2ccccc2C(F)(F)F)c1`, for which the AC50 in [1] was 20 µM (active). Moreover, the result in assay [2], in assay [3], in [4], in assay [5], in assay [6] and in [7] was inactive. Also, the outcome in assay [8] and in assay [9] was inactive.

On to `CC(C)(C)C(=O)C(Oc1ccc(Cl)cc1)n1cncn1` (centres undefined), for which the outcome in assay [10], in [1], in assay [2], in assay [3], in assay [4] and in assay [5] was inactive. Moreover, the result in assay [6], in assay [7], in assay [8] and in assay [9] was inactive.

Turning to `CC(C)C1(C)N=C(c2ncccc2C(=O)O)NC1=O` (centres undefined), the result in [1], in assay [2], in assay [3], in assay [4], in assay [5] and in [6] was inactive. The outcome in assay [7] and in assay [9] was inactive.

For `OC(c1ccc(Cl)cc1)(c1ccc(Cl)cc1)C(Cl)(Cl)Cl`, the half-maximal activity concentration (AC50) was 10.5 µM (active) in [1]; 11.4 µM (active) in assay [2]; 10.1 µM (active) in [3]; 11 µM (active) in assay [4]; 8.87 µM (active) in assay [5]; 11 µM (active) in [6]. Moreover, the AC50 in assay [7] is 11.6 µM (active); in assay [9] it was 6.45 µM (active).

As to `O=C1C2CC=CCC2C(=O)N1SC(Cl)(Cl)Cl` (centres undefined), the AC50 in assay [1] was 6.26 µM (active); in [3] it was 7.37 µM (active); in [4], 10.7 µM (active); in assay [5], 5.37 µM (active); in assay [6], 7.58 µM (active); in [7], 9.86 µM (active). Besides, the figures for the AC50 in assay [8] and in assay [9] were 10.3 µM (active) and 5.79 µM (active), respectively. For the same molecule, the outcome in assay [2] was inactive.

For the molecule `N#CN=C1SCCN1Cc1ccc(Cl)nc1`, the result in [1], in assay [2], in assay [3], in assay [4], in assay [5] and in assay [6] was inactive. Further, the result in assay [7] and in assay [9] was inactive.

As to `Nc1cnn(-c2ccccc2)c(=O)c1Cl`, the outcome in assay [1], in assay [2], in [3], in assay [4], in assay [5] and in assay [6] was inactive. Also, the result in assay [7], in assay [8] and in assay [9] was inactive.

As for `CCNP(=S)(OC)O/C(C)=C/C(=O)OC(C)C` (centres undefined), the outcome in assay [1], in assay [2], in [3], in assay [4], in assay [5] and in [6] was inactive. Also, the result in [7] and in [9] was inactive. Also, in [8], the AC50 was 0.148 µM (active).

On to `CC1(C)C(C(=O)OC(C#N)c2cccc(Oc3ccccc3)c2)C1(C)C` (centres undefined), for which the outcome in assay [1], in assay [2], in [3], in [5], in assay [6] and in assay [7] was inactive. For the same molecule, the result in assay [8] and in [9] was inactive. In addition, the AC50 in assay [4] is 3.02 µM (active).

Turning to `CC(C)NC(=O)N1CC(=O)N(c2cc(Cl)cc(Cl)c2)C1=O`, the outcome in assay [1], in assay [2], in assay [3], in assay [5], in assay [6] and in assay [7] was inactive. Also, the result in assay [9] was inactive. The AC50 in [4] is 0.148 µM (active).

Turning to `CC(C)N1C(=O)c2ccccc2NS1(=O)=O`, the result in assay [1], in assay [3], in [4], in [5], in assay [6] and in [7] was inactive. In assay [9], the result was inactive. Moreover, the AC50 in [2] was 3.97 µM (active).

Take `CCCCC(C#N)(Cn1cncn1)c1ccc(Cl)cc1` (centres undefined): the result in assay [1], in [2], in [3], in [4], in assay [5] and in assay [7] was inactive. For the same molecule, the outcome in [9] was inactive. Moreover, the AC50 in assay [6] is 7.4 µM (active); in assay [8], 0.148 µM (active).

For the molecule `C=CCOC(=O)C(C)(C)OC(=O)c1cc(-n2c(=O)cc(C(F)(F)F)n(C)c2=O)ccc1Cl`, the result in [1], in assay [3], in [5], in assay [7] and in assay [9] was inactive. In addition, the half-maximal activity concentration (AC50) was 30.3 µM (active) in [2], 3.97 µM (active) in assay [4], 3.51 µM (active) in assay [6] and 6.34 µM (active) in [8].

As to `O=P(O)(O)CCCl`, the outcome in assay [1], in [2], in assay [3], in assay [4], in assay [5] and in [6] was inactive. Moreover, the result in [7] and in assay [9] was inactive.

On to `COC(=O)NC(=S)Nc1ccccc1NC(=S)NC(=O)OC`, for which the result in [1], in assay [2], in assay [3], in assay [5], in assay [6] and in assay [7] was inactive. In assay [9], the result was inactive. The concentration at half-maximal activity (AC50) in assay [4] was 3.97 µM (active).

For the molecule `CCCCOCN(C(=O)CCl)c1c(CC)cccc1CC`, the half-maximal activity concentration (AC50) in assay [1] is 31.1 µM (active); in assay [2] it was 13.7 µM (active); in assay [3], 33.3 µM (active); in assay [4] it was 34.8 µM (active); in assay [5] it was 16.9 µM (active); in assay [6] it was 20 µM (active). Also, the results for the AC50 in assay [7], in assay [8] and in assay [9] were 35.2 µM (active), 26.4 µM (active) and 35.6 µM (active), respectively.

As to `CC(C)N1C(=O)N(c2ccccc2)CSC1=NC(C)(C)C`, the half-maximal activity concentration (AC50) in assay [1] is 32.7 µM (active); in assay [3] it was 31.6 µM (active); in [5] it was 32.1 µM (active); in assay [9], 30.8 µM (active). Also, the result in assay [2], in assay [4], in assay [6] and in assay [7] was inactive.

`COC(=O)N(C(=O)N1CO[C@@]2(C(=O)OC)Cc3cc(Cl)ccc3C2=N1)c1ccc(OC(F)(F)F)cc1`: the AC50 in assay [1] is 3.65 µM (active); in assay [6], 5.54 µM (active). In addition, the result in [2], in [3], in [4], in assay [5], in assay [7] and in assay [9] was inactive.

What is called AC50 is the concentration at which the activity in the assay is half-maximal.
